Experimental findings from PubChem BioAssay (NCATS) are described below.

Structures are written as SMILES. Records with an inconclusive call do not appear. Entries that show only a call come without a potency. The source made the active and inactive calls. Calls follow the shape of the full dose curve.

Nucleoprotein (Lymphocytic choriomeningitis virus (strain Armstrong)), sequence (P09992 whole entry, looked up): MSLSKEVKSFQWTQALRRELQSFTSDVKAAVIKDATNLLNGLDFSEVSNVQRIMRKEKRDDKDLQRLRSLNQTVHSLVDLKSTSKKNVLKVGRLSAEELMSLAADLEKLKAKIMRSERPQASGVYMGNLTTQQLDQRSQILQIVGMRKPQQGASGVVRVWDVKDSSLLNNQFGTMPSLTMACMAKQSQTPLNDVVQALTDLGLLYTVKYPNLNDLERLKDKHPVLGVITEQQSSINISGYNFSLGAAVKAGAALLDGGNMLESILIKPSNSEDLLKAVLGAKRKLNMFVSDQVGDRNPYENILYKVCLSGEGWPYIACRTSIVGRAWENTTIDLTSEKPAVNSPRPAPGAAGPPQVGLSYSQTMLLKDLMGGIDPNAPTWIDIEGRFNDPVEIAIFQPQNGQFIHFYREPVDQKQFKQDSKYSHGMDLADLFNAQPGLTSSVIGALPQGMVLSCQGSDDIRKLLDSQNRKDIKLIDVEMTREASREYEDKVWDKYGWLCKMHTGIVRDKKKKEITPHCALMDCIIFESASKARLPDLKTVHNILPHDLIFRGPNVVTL

This assay addresses Nucleoprotein (Lymphocytic choriomeningitis virus (strain Armstrong)) (UniProt P09992). The assay is described as follows: qHTS for Inhibitors of the Functional Ribonucleoprotein Complex (vRNP) of Lymphocytic Choriomeningitis Arenaviruses (LCMV): LCMV Primary Screen - GLuc reporter signal (AID 1347086). Also: nearly all actives have a fitted effect of over 70% in size. Conditions: LCMV minigenome vRNP cell assay, Gaussia luciferase reporter; series mostly up to 57.5 µM. (Quantitative high-throughput screening tests each substance at several concentrations.)
On to `CC1c2ccccc2CN1NC(=O)c1ccc(Cl)c(S(N)(=O)=O)c1` (centres undefined), for which the Potency entry was “inactive”.

As to `O=C(O)Cc1ccc(OCCNC[C@H](O)c2ccccc2)cc1`, the Potency result was “inactive”.

`C/C=C/C=N/NC(=O)c1ccncc1`: the Potency result was “inactive”.

`N=C(N)N`: the Potency result is “inactive”.

As to `CC(=O)N(CC(O)CO)c1c(I)c(C(=O)NCCO)c(I)c(C(=O)NCC(O)CO)c1I` (centres undefined), the Potency result is “inactive”.

In the case of `Oc1c(Br)cc(Br)c2cccnc12`, the Potency result was “inactive”.

As for `CC(C)(C)NCC(O)COc1ccccc1OCC1CCCO1` (centres undefined), the Potency result was “inactive”.

In the case of `CNC[C@H](O)c1cccc(O)c1`, the Potency result was “inactive”.

As to `CCCCNC(=O)NS(=O)(=O)c1ccc(N)cc1`, the Potency entry is “inactive”.

Turning to `CCc1oc2ccccc2c1C(=O)c1cc(I)c(O)c(I)c1`, the Potency entry was “inactive”.

In the case of `Nc1ccc(S(=O)(=O)NCc2ccccc2)cc1`, the Potency result is “inactive”.

Regarding `COc1cc2c(Nc3ccc(Br)cc3F)ncnc2cc1OCC1CCN(C)CC1`, the Potency entry is “inactive”.

On to `CCN(CC)C(C)CN1c2ccccc2Sc2ccccc21` (centres undefined), for which the Potency result was “inactive”.

Consider `CC(C)OP(=O)(CP(=O)(OC(C)C)OC(C)C)OC(C)C`, for which the Potency entry is “inactive”.

Regarding `CC(O)C(=O)O` (centres undefined), the Potency entry was “inactive”.

On to `COc1c(N2C[C@@H]3CCCN[C@@H]3C2)c(F)cc2c(=O)c(C(=O)O)cn(C3CC3)c12`, for which the Potency result is “inactive”.

`CC(C)(CO)[C@@H](O)C(=O)NCCCO`: the Potency result was “inactive”.

For the compound `CC(O)(P(=O)(O)O)P(=O)(O)O`, the Potency entry is “inactive”.

With `COc1ccc(CCN(C)CCCN2CCc3cc(OC)c(OC)cc3CC2=O)cc1OC`, the Potency result is “inactive”.

`CNNCc1ccc(C(=O)NC(C)C)cc1`: the Potency entry is “inactive”.

For the compound `CC(=O)OCC(=O)[C@@]1(O)CC[C@H]2[C@@H]3CCC4=CC(=O)CC[C@]4(C)[C@H]3C(=O)C[C@@]21C`, the Potency result was “inactive”.

Turning to `Cc1cc(O)cc(C)c1Cl`, the Potency result is “inactive”.

Regarding `CCOC(=O)C(O)c1ccccc1` (centres undefined), the Potency entry is “inactive”.

Regarding `CC(C)=CCC/C(C)=C/CC/C(C)=C/CCC(=O)OC/C=C(\C)CCC=C(C)C`, the Potency result is “inactive”.

As to `Cc1cc2nc3c(=O)[nH]c(=O)nc-3n(C[C@H](O)[C@H](O)[C@H](O)CO)c2cc1C`, the Potency result is “inactive”.

Turning to `CCN1CCC[C@H]1CNC(=O)c1c(OC)ccc(Br)c1OC`, the Potency result is “inactive”.

Consider `CC(C=CC1=C(C)CCCC1(C)C)=CC=CC(C)=CC(=O)O`, for which the Potency result is “inactive”.

As to `NS(=O)(=O)c1cc(C(=O)NN2C[C@H]3[C@H]4CCC(C4)[C@H]3C2)ccc1Cl`, the Potency entry was “inactive”.

For `Oc1ccc(Cl)c2cccnc12`, the Potency entry was “inactive”.

For `Nc1ncnc2nc[nH]c12`, the Potency result is “inactive”.

Take `CN(C)C(=O)COC(=O)Cc1ccc(OC(=O)c2ccc(N=C(N)N)cc2)cc1`: the Potency result was “inactive”.

Turning to `CC(C)C(=O)c1c(C(C)C)nn2ccccc12`, the Potency result is “inactive”.

Consider `NS(=O)(=O)c1ccc(Cl)c(S(N)(=O)=O)c1`, for which the Potency result is “inactive”.

On to `CCOC(=O)NNc1ccc(N(CC)CC(C)O)nn1` (centres undefined), for which the Potency entry was “inactive”.

With `O=C(c1ccccc1)C(O)c1ccccc1` (centres undefined), the Potency result is “inactive”.

Take `CC(=O)CC/C=C(\C)CC/C=C(\C)CC/C=C(\C)CCC=C(C)C`: the Potency entry is “inactive”.

For the compound `C[N+]1(C)[C@@H]2CC(OC(=O)[C@H](CO)c3ccccc3)C[C@H]1[C@@H]1O[C@@H]12` (some centres undefined), the Potency result is “inactive”.

Consider `CC(C)(Sc1cc(C(C)(C)C)c(O)c(C(C)(C)C)c1)Sc1cc(C(C)(C)C)c(O)c(C(C)(C)C)c1`, for which the Potency result was “inactive”.

For the compound `COc1cccc(OC)c1C(=O)N[C@@H]1C(=O)N2[C@@H]1SC(C)(C)[C@@H]2C(=O)O`, the Potency result was “inactive”.
